Experimental data from PubChem BioAssay.
Activity calls are given as the source filed them.

What was measured:
[1] = test system: PRMT1 (protein arginine N-methyltransferase 1); experiment: PRMT1 binders on small-molecule microarrays, primary screen, biochemical, small-molecule microarray, 635 nm fluorescence (AID 1088); conditions: small-molecule microarray binding, higher = more signal;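 also: binding of Prmt1 protein to compounds spotted on small-molecule microarray slides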
[2] = yeast growth modulation, basal conditions, primary screen, YJM789 clinical isolate, OD600, 24 h (AID 1089);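 also: growth of clinical yeast isolate S. cerevisiae YJM 789 seeded 1000 cells per well; test concentration not given here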; conditions: S. cerevisiae YJM789 growth, higher = more signal, called active from +8 up or from −8 down
[3] = fission yeast growth modulation, primary screen, strain 972, OD600, 24 h, no modulator (AID 1090);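 also: basal condition with compound alone and no growth modifier present; test concentration not given here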; conditions: S. pombe 972 growth, higher = more signal, called active from +8 up or from −8 down
[4] = S. cerevisiae growth modulation with rapamycin, primary screen, strain BY4716, OD600, 96 h (AID 1091); conditions: higher = more signal, called active from +8 up or from −8 down; also: test concentration not given here
[5] = biological target: Torsin-1A-interacting protein 2 (Homo sapiens) (UniProt Q8NFQ8); experiment: LULL1 binders on small-molecule microarray, primary screen, cell lysate, human LULL1 lysate, 635/667 nm fluorescence (AID 1092); conditions: hLULL1 lysate binding, 635 nm fluorescence, higher = more signal;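 also: probe is lysate of COS7 cells overexpressing human LULL1; score merges per-feature 667 nm fluorescence with signal-to-noise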
Chain of Torsin-1A-interacting protein 2 (Homo sapiens) (Q8NFQ8 whole entry, looked up): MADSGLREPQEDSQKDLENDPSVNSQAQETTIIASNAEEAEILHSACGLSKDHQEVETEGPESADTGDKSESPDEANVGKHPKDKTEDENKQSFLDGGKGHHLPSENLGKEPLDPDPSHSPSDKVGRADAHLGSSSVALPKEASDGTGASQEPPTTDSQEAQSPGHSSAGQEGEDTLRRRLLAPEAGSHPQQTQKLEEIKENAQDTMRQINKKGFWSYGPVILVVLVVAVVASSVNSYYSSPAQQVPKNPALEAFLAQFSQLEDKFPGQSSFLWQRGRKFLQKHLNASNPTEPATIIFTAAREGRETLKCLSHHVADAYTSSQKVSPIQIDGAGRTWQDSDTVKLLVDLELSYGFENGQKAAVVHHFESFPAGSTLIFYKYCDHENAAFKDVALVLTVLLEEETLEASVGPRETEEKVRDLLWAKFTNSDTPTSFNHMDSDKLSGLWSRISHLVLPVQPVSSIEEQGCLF

[6] = E. coli growth modulation, two-sided OD650, primary screen, E. coli filamentation project, strain DRC41, 24 h (AID 1093); conditions: OD650, 24 h, higher = more signal, called active from +8 up or from −8 down;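 also: MC1000 strain lacking acrAB efflux and sulA so SOS filamentation is blocked; test concentration not given here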
[7] = small-molecule microarray binders of probe aLefty2, primary screen, biochemical, biotinylated probe, 635/667 nm fluorescence (AID 1094); conditions: higher = more signal;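 also: score merges spot fluorescence near 667 nm with spot signal-to-noise ratio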
[8] = test system: Noggin (protein binding on small-molecule microarray); experiment: Noggin binders on small-molecule microarray, primary screen, biochemical, 635/667 nm fluorescence (AID 1095); conditions: 635 nm fluorescence, higher = more signal;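 also: score merges 667 nm feature fluorescence with signal to noise over triplicate slides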
[9] = biological target: Neurogenic locus notch homolog protein 3 (Homo sapiens) (UniProt Q9UM47); experiment: NOTCH3 binders on small-molecule microarray, primary screen, biochemical, 635/667 nm fluorescence (AID 1096); conditions: NOTCH3 binding, 635 nm fluorescence, higher = more signal
Chain of Neurogenic locus notch homolog protein 3 (Homo sapiens) (Q9UM47 whole entry, looked up): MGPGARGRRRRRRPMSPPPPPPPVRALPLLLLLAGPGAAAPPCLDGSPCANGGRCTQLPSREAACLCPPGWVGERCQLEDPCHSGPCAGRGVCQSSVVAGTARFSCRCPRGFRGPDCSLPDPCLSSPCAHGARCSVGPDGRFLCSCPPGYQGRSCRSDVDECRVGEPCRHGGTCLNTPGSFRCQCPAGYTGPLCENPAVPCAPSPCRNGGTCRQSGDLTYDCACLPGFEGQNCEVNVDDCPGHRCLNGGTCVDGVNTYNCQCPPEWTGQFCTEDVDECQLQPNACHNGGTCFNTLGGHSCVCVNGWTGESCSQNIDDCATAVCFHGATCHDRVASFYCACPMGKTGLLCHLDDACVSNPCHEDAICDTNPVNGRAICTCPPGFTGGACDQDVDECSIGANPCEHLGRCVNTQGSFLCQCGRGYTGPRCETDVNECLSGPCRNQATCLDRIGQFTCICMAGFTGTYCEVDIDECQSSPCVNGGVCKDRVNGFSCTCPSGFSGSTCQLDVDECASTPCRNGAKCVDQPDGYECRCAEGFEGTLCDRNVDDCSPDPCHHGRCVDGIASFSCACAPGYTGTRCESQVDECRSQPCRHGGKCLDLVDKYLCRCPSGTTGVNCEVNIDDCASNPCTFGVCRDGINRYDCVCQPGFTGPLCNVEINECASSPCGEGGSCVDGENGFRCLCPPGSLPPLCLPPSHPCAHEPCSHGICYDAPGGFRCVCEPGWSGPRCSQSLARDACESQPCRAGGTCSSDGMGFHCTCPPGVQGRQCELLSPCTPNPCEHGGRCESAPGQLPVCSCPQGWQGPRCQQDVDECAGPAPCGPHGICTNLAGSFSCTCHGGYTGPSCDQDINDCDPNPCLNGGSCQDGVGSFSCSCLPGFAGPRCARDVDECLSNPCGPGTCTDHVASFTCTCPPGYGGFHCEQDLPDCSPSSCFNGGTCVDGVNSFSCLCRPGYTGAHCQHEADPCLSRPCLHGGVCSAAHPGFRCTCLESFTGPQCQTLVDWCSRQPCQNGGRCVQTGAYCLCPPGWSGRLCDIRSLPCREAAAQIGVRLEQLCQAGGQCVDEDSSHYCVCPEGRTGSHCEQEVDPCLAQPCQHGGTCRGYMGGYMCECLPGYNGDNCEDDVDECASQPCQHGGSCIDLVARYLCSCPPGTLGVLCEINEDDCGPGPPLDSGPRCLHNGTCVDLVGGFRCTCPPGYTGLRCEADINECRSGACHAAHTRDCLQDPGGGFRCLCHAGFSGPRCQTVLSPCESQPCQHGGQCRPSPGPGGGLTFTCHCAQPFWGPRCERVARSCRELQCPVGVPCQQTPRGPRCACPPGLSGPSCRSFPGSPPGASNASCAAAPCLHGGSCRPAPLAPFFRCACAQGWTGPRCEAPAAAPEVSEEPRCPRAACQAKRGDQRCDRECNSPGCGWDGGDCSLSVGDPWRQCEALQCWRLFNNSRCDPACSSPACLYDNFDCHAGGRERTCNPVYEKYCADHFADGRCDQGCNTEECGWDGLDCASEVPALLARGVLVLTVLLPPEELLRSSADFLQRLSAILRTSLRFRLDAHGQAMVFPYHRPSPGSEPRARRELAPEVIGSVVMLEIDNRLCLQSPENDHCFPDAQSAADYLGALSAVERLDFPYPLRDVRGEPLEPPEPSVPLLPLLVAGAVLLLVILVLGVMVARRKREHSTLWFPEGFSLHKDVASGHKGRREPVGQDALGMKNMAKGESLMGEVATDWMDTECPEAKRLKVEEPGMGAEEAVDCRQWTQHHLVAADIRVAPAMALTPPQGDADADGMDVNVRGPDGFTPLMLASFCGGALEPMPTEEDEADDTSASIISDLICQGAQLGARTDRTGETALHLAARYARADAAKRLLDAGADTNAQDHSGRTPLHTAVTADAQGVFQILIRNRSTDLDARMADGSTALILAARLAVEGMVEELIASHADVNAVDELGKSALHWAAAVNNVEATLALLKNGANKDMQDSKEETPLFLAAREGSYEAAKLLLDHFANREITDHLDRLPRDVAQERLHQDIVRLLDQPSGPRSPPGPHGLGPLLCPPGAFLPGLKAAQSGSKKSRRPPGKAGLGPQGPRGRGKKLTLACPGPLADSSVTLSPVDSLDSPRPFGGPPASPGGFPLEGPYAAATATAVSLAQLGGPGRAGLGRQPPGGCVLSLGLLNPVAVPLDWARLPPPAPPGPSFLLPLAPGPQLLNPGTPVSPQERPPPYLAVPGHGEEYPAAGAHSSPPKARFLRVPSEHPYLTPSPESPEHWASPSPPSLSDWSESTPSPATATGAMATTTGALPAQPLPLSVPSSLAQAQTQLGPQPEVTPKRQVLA

[10] = small-molecule microarray binders of probe aEGFR, primary screen, biochemical, biotinylated probe, 635/667 nm fluorescence (AID 1097); conditions: higher = more signal;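 also: probe is a biotinylated anti-EGFR antibody binding compounds printed on slides; score combines fluorescence near 667 nm and signal to noise of each spot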
[11] = test system: Plasmodium falciparum Sir2 (PF13_0152, Sir2A); experiment: pfSir2 binders on small-molecule microarrays, primary screen, biochemical, small-molecule microarray, 635 nm fluorescence (AID 1098); conditions: small-molecule microarray binding, fluorescence 635 nm; higher = more signal;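 also: score merges spot fluorescence intensity with its signal-to-noise ratio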
[12] = small-molecule microarray binders of probe aDKK1, primary screen, biochemical, biotinylated probe, 635/667 nm fluorescence (AID 1099); conditions: higher = more signal;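 also: score merges 667nm spot fluorescence with signal to noise across triplicate slides; reference of the scale not given here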
[13] = small-molecule microarray binders of probe aCHRDL2, primary screen, biochemical, biotinylated probe, 635/667 nm fluorescence (AID 1100); conditions: higher = more signal
[14] = splicing luciferase reporter signal modulators, primary screen, spliceosome inhibition project, cell-based, HEK293, splice +/- reporter (AID 1101); conditions: luminescence, 24 h, higher = more signal, called active from +8 up or from −8 down;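 also: HEK293 cells carrying a splicing-competent luciferase reporter gene; test concentration not given here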
[15] = biological target: Fibroblast growth factor 10 (Homo sapiens) (UniProt O15520); experiment: FGF10 binders on small-molecule microarrays, primary screen, biochemical, small-molecule microarray, 635 nm fluorescence (AID 1102); conditions: FGF10 binding, fluorescence 635 nm, higher = more signal
Chain of Fibroblast growth factor 10 (Homo sapiens) (O15520 whole entry, looked up): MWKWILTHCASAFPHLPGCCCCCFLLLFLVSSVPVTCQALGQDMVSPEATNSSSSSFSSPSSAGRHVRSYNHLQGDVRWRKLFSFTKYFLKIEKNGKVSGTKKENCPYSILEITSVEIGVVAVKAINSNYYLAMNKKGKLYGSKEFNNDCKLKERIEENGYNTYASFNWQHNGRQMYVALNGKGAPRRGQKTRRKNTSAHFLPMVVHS

[16] = test system: glycogen synthase kinase-3 (GSK3A per assay name; protocol says GSK3B); experiment: GSK3 binders on small-molecule microarrays, primary screen, biochemical, small-molecule microarray, 635 nm fluorescence, GSK3A (AID 1103); conditions: small-molecule microarray binding, fluorescence 635 nm; higher = more signal; also: the record names both GSK3A and GSK3B
[17] = biological target: Epidermal growth factor receptor (Homo sapiens) (UniProt P00533); experiment: EGFR binders on small-molecule microarrays, primary screen, biochemical, small-molecule microarray, 635 nm fluorescence (AID 1104); conditions: EGFR binding, higher = more signal;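 also: score merges 667 nm emission intensity with spot signal to noise over triplicate slides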
Chain of Epidermal growth factor receptor (Homo sapiens) (P00533 whole entry, looked up): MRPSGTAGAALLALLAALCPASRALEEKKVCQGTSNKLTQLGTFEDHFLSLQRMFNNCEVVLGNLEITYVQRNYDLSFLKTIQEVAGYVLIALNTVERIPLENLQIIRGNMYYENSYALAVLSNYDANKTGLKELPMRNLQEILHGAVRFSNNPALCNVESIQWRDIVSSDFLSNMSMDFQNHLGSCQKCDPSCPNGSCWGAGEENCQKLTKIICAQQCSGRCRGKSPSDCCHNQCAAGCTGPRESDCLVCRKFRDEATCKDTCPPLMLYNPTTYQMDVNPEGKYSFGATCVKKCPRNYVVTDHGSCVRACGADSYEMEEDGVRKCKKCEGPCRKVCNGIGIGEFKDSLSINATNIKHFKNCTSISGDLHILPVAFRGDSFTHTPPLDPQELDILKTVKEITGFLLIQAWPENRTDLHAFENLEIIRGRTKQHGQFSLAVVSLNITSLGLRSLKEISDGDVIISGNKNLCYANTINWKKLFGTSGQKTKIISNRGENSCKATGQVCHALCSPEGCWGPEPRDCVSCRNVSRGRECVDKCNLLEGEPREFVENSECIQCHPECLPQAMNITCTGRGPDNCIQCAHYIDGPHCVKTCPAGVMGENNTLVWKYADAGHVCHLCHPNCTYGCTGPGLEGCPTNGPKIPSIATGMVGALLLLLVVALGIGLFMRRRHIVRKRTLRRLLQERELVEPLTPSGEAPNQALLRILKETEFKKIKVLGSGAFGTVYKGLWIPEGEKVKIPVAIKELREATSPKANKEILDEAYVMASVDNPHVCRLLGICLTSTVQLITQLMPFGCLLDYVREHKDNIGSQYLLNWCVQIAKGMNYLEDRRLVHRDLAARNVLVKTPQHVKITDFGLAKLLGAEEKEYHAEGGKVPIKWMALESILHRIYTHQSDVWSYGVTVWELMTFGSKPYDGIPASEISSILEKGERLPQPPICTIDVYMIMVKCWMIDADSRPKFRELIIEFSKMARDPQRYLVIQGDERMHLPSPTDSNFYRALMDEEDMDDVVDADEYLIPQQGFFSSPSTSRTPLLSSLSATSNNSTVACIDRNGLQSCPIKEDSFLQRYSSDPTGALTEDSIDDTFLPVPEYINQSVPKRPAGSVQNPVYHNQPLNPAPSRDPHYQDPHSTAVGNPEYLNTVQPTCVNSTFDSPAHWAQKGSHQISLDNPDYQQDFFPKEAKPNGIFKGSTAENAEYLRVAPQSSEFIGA

[18] = biological target: Follistatin-related protein 3 (Homo sapiens) (UniProt O95633); experiment: FSTL3 binders on small-molecule microarrays, primary screen, biochemical, small-molecule microarray, 635 nm fluorescence (AID 1105); conditions: FSTL3 binding, higher = more signal;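 also: score merges emission near 667 nm and signal to noise per printed spot across three slides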
Chain of Follistatin-related protein 3 (Homo sapiens) (O95633 whole entry, looked up): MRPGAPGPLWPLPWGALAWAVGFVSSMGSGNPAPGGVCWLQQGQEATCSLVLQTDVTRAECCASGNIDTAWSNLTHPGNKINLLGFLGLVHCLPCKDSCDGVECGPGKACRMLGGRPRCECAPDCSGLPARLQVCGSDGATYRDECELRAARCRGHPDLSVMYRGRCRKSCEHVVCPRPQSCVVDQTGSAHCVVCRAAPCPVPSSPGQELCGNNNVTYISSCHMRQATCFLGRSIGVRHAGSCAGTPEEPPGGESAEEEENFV

[19] = biological target: Dickkopf-related protein 1 (Homo sapiens) (UniProt O94907); experiment: DKK1 binders on small-molecule microarrays, primary screen, biochemical, small-molecule microarray, 635 nm fluorescence scan (AID 1106); conditions: DKK1 binding, higher = more signal;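 also: score merges emission near 667 nm with signal to noise over three replicate slides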
Chain of Dickkopf-related protein 1 (Homo sapiens) (O94907 whole entry, looked up): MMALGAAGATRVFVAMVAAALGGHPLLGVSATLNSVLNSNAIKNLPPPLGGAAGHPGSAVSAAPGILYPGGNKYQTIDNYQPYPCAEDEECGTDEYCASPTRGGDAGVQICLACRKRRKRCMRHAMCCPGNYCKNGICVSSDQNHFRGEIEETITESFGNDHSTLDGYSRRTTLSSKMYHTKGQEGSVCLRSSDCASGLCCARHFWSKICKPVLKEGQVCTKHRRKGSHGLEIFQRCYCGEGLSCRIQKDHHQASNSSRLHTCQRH

[20] = test system: Inhibin beta A chain (activin A); experiment: INHBA (activin A) binders on microarrays, primary screen, biochemical, small-molecule microarray, 635 nm fluorescence scan (AID 1107); conditions: small-molecule microarray binding, higher = more signal;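 also: mouse activin A protein probed at 4.33 µg/mL on printed slides; score merges bound-protein fluorescence near 667 nm with spot signal-to-noise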

SMILES	composite z-score [1]	z-score [2]	z-score [3]	z-score [4]	composite z-score [5]	z-score [6]	composite z-score [7]	composite z-score [8]	composite z-score [9]	composite z-score [10]	composite z-score [11]	composite z-score [12]	composite z-score [13]	z-score [14]	composite z-score [15]	composite z-score [16]	composite z-score [17]	composite z-score [18]	composite z-score [19]	composite z-score [20]
CC(=O)OC[C@H]1O[C@H](C#Cc2ccccc2)C=C[C@@H]1OC(C)=O	0.48	0.444 (inactive)	-2.17 (inactive)	-0.747 (inactive)	0.496	0.875 (inactive)	-0.0836	0.653	0.812	-0.0953	1.27	-0.0406	-0.219	-1.92 (inactive)	0.338	0.163	0.0278	0.59	0.57	0.58
COc1ccc(O[C@@H]2[C@H](O)CO[C@@H]2C=Cc2ccccc2)cc1	0.123	-0.565 (inactive)	-1.51 (inactive)	0.0945 (inactive)	0.11	0.0038 (inactive)	-0.238	0.135	0.0877	-0.163	0.638	-0.228	-0.256	-1.63 (inactive)	-0.0055	-0.0208	-0.169	0.367	0.148	0.448
C[C@@H]1CC[C@H]2C(=O)O[C@@H](COc3ccc(C(C)(C)C)cc3)CN2[C@@H]1c1ccc(Br)cc1	-0.118	0.228 (inactive)	-0.492 (inactive)	0.147 (inactive)	-0.158	-0.0121 (inactive)	0.464	-0.835	-0.91	-0.0946	-0.0295	-0.339	-0.0805	-0.36 (inactive)	-0.828	-0.796	-0.291	-0.964	-0.924	0.011
CSCC[C@@H]1NC(=O)CC=C[C@@H](C)COC(=O)[C@@H](C)COC1=O	1.21	0.506 (inactive)	-0.463 (inactive)	-0.318 (inactive)	0.0424	0.59 (inactive)	-0.103	0.882	-0.142	-0.197	-0.0958	-0.417	-0.816	-0.0857 (inactive)	-0.0586	0.812	0.0541	-0.149	-0.18	0.705
C[C@@H]1C=CCC(=O)OC[C@H]2O[C@@H](C=C[C@@H]2O)[C@H](C)C=CCC(=O)OC1	1.55	-2.12 (inactive)	-1.24 (inactive)	-0.618 (inactive)	-1.24	-0.293 (inactive)	-0.254	1.86	0.595	-0.0455	1.29	-0.594	-1.55	-0.813 (inactive)	1.1	0.963	1.23	1.59	1.53	1.91
C[C@H]1COC(=O)[C@@H]2CCCN2C(=O)[C@@H](C)COC(=O)[C@H](Cc2ccccc2)NC1=O	0.907	-0.801 (inactive)	0.103 (inactive)	-1.2 (inactive)	1.24	0.0412 (inactive)	-0.141	0.396	0.889	0.081	0.878	-0.275	-0.647	0.282 (inactive)	0.338	0.727	0.911	0.511	0.374	-0.372
CCOC(=O)[C@H](CC(C)C)NC(=O)CCC1CC(OC(=O)NCc2cccc3ccccc23)CC2(CCCC(COC(=O)NCc3cccc(C(F)(F)F)c3)O2)O1 (stereo not given in full)	0.221	0.533 (inactive)	0.171 (inactive)	0.289 (inactive)	0.135	0.294 (inactive)	-0.251	0.582	0.359	-0.137	0.0007	-0.167	-0.346	-0.349 (inactive)	0.475	0.362	0.508	0.346	0.491	-0.0188
C=Cc1ccc([C@H]2N[C@H](C(=O)O)CC[C@@H]2C)cc1	-1.29	-0.382 (inactive)	-0.261 (inactive)	-0.676 (inactive)	-0.447	0.58 (inactive)	0.0772	0.0295	0.417	-0.0349	-0.642	0.178	0.02	0.0747 (inactive)	0.741	-0.88	0.14	0.505	0.723	0.363
COC(=O)C=CCCc1coc(C=CCNC(=O)OC)n1	1.45	0.339 (inactive)	0.255 (inactive)	0.196 (inactive)	0.254	-1.42 (inactive)	0.17	1.37	1.08	0.161	0.844	0.161	-0.388	0.183 (inactive)	0.789	0.643	0.867	1.07	1.16	1.3
CCOC(=O)[C@H](CC(C)C)NC(=O)CCC1CC(OC(=O)NCc2cccc3ccccc23)CC2(CCCC(COC(=O)NCCC(C)C)O2)O1 (stereo not given in full)	0.554	-3.9 (inactive)	-2.7 (inactive)	-1.89 (inactive)	0.691	-0.77 (inactive)	-0.221	0.543	0.144	0.0031	1.49	-0.203	-0.196	-2.95 (inactive)	0.335	-0.229	0.59	0.728	0.418	0.203
